Test results published in the supplement of paper PMC4466140.

B1: unnamed (peptide)
chain: HKVLRPFLLRRLKKD

Target: AgAbp1
Assay: SPOT peptide array binding signal intensity (averaged, normalized) (arbitrary units (background-subtracted, floor 0; scale differs between SH3 domains)); higher = stronger binding of the SH3 domain to the peptide
Outline: (§1)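 GST-fused SH3 domains from four yeast species were expressed in E. coli BL21(DE3), purified on glutathione Sepharose and incubated at 10 μg/ml overnight at 4°C in TBS-based blocking buffer on cellulose membranes carrying synthetic 15-mer peptides, with cysteines replaced by serines. Bound protein was detected with anti-GST antibody, an HRP anti-mouse secondary and luminol, then imaged and quantified with Genespotter. Binding signal is the normalized, background-subtracted spot intensity averaged over replicates, in arbitrary units that differ between domains.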

Binder | SPOT peptide array binding signal intensity
B1 | 172

Target: AgBbc1
Assay: as above
Outline: as §1

Binder | SPOT peptide array binding signal intensity
B1 | ≤ 0

Target: AgBem1-D1
Assay: as above
Outline: as §1

Binder | SPOT peptide array binding signal intensity
B1 | ≤ 0

Target: AgBzz1-D1
Assay: as above
Outline: as §1

Binder | SPOT peptide array binding signal intensity
B1 | 1.5

Target: AgBzz1-D2
Assay: as above
Outline: as §1

Binder | SPOT peptide array binding signal intensity
B1 | 31.5

Target: AgCyk3
Assay: as above
Outline: as §1

Binder | SPOT peptide array binding signal intensity
B1 | ≤ 0

Target: AgFus1
Assay: as above
Outline: as §1

Binder | SPOT peptide array binding signal intensity
B1 | 479

Target: AgHof1
Assay: as above
Outline: as §1

Binder | SPOT peptide array binding signal intensity
B1 | 39.4

Target: AgHse1
Assay: as above
Outline: as §1

Binder | SPOT peptide array binding signal intensity
B1 | 2970

Target: AgLsb1
Assay: as above
Outline: as §1

Binder | SPOT peptide array binding signal intensity
B1 | 0.5

Target: AgLsb4
Assay: as above
Outline: as §1

Binder | SPOT peptide array binding signal intensity
B1 | 19.5

Target: AgMyo5
Assay: as above
Outline: as §1

Binder | SPOT peptide array binding signal intensity
B1 | ≤ 0

Target: AgNbp2
Assay: as above
Outline: as §1

Binder | SPOT peptide array binding signal intensity
B1 | 45.8

Target: AgRvs167
Assay: as above
Outline: as §1

Binder | SPOT peptide array binding signal intensity
B1 | 0.5

Target: AgSho1
Assay: as above
Outline: as §1

Binder | SPOT peptide array binding signal intensity
B1 | 156

Target: AgSla1-D1-D2
Assay: as above
Outline: as §1

Binder | SPOT peptide array binding signal intensity
B1 | 27

Target: AgSla1-D3
Assay: as above
Outline: as §1

Binder | SPOT peptide array binding signal intensity
B1 | 2.75

Target: CaAbp1-D1
Assay: as above
Outline: as §1

Binder | SPOT peptide array binding signal intensity
B1 | 569

Target: CaAbp1-D2
Assay: as above
Outline: as §1

Binder | SPOT peptide array binding signal intensity
B1 | 617

Target: CaBbc1
Assay: as above
Outline: as §1

Binder | SPOT peptide array binding signal intensity
B1 | ≤ 0

Target: CaBem1-D1
Assay: as above
Outline: as §1

Binder | SPOT peptide array binding signal intensity
B1 | 3.5

Target: CaBzz1-D1
Assay: as above
Outline: as §1

Binder | SPOT peptide array binding signal intensity
B1 | ≤ 0

Target: CaBzz1-D2
Assay: as above
Outline: as §1

Binder | SPOT peptide array binding signal intensity
B1 | ≤ 0

Target: CaCyk3
Assay: as above
Outline: as §1

Binder | SPOT peptide array binding signal intensity
B1 | ≤ 0

Target: CaFus1
Assay: as above
Outline: as §1

Binder | SPOT peptide array binding signal intensity
B1 | 2980

Target: CaHof1
Assay: as above
Outline: as §1

Binder | SPOT peptide array binding signal intensity
B1 | 7.63e-06

Target: CaHse1
Assay: as above
Outline: as §1

Binder | SPOT peptide array binding signal intensity
B1 | 124

Target: CaLsb1
Assay: as above
Outline: as §1

Binder | SPOT peptide array binding signal intensity
B1 | ≤ 0

Target: CaLsb4
Assay: as above
Outline: as §1

Binder | SPOT peptide array binding signal intensity
B1 | ≤ 0

Target: CaMyo5
Assay: as above
Outline: as §1

Binder | SPOT peptide array binding signal intensity
B1 | ≤ 0

Target: CaNbp2
Assay: as above
Outline: as §1

Binder | SPOT peptide array binding signal intensity
B1 | 715

Target: CaRvs167
Assay: as above
Outline: as §1

Binder | SPOT peptide array binding signal intensity
B1 | 6.08

Target: CaRvs167-3
Assay: as above
Outline: as §1

Binder | SPOT peptide array binding signal intensity
B1 | 281

Target: CaSho1
Assay: as above
Outline: as §1

Binder | SPOT peptide array binding signal intensity
B1 | 736

Target: CaSla1-D1-D2
Assay: as above
Outline: as §1

Binder | SPOT peptide array binding signal intensity
B1 | 8.5

Target: CaSla1-D3
Assay: as above
Outline: as §1

Binder | SPOT peptide array binding signal intensity
B1 | 15.5

Target: ScAbp1
Assay: as above
Outline: as §1

Binder | SPOT peptide array binding signal intensity
B1 | 271

Target: ScBbc1
Assay: as above
Outline: as §1

Binder | SPOT peptide array binding signal intensity
B1 | ≤ 0

Target: ScBem1-D1
Assay: as above
Outline: as §1

Binder | SPOT peptide array binding signal intensity
B1 | 19.5

Target: ScBzz1-D1
Assay: as above
Outline: as §1

Binder | SPOT peptide array binding signal intensity
B1 | 22.5

Target: ScBzz1-D2
Assay: as above
Outline: as §1

Binder | SPOT peptide array binding signal intensity
B1 | ≤ 0

Target: ScCyk3
Assay: as above
Outline: as §1

Binder | SPOT peptide array binding signal intensity
B1 | 38

Target: ScFus1
Assay: as above
Outline: as §1

Binder | SPOT peptide array binding signal intensity
B1 | 742

Target: ScHof1
Assay: as above
Outline: as §1

Binder | SPOT peptide array binding signal intensity
B1 | ≤ 0

Target: ScHse1
Assay: as above
Outline: as §1

Binder | SPOT peptide array binding signal intensity
B1 | 2170

Target: ScLsb1
Assay: as above
Outline: as §1

Binder | SPOT peptide array binding signal intensity
B1 | ≤ 0

Target: ScLsb2
Assay: as above
Outline: as §1

Binder | SPOT peptide array binding signal intensity
B1 | ≤ 0

Target: ScLsb3
Assay: as above
Outline: as §1

Binder | SPOT peptide array binding signal intensity
B1 | ≤ 0

Target: ScLsb4
Assay: as above
Outline: as §1

Binder | SPOT peptide array binding signal intensity
B1 | ≤ 0

Target: ScMyo3
Assay: as above
Outline: as §1

Binder | SPOT peptide array binding signal intensity
B1 | 1.12

Target: ScMyo5
Assay: as above
Outline: as §1

Binder | SPOT peptide array binding signal intensity
B1 | 2.5

Target: ScNbp2
Assay: as above
Outline: as §1

Binder | SPOT peptide array binding signal intensity
B1 | 102

Target: ScPex13
Assay: as above
Outline: as §1

Binder | SPOT peptide array binding signal intensity
B1 | 0.5

Target: ScRvs167
Assay: as above
Outline: as §1

Binder | SPOT peptide array binding signal intensity
B1 | 3.42

Target: ScSho1
Assay: as above
Outline: as §1

Binder | SPOT peptide array binding signal intensity
B1 | 994

Target: ScSla1-D1-D2
Assay: as above
Outline: as §1

Binder | SPOT peptide array binding signal intensity
B1 | ≤ 0

Target: ScSla1-D3
Assay: as above
Outline: as §1

Binder | SPOT peptide array binding signal intensity
B1 | 3.25

Target: SpAbp1-D1
Assay: as above
Outline: as §1

Binder | SPOT peptide array binding signal intensity
B1 | 250

Target: SpBbc1
Assay: as above
Outline: as §1

Binder | SPOT peptide array binding signal intensity
B1 | 3

Target: SpBzz1-D1
Assay: as above
Outline: as §1

Binder | SPOT peptide array binding signal intensity
B1 | 70

Target: SpBzz1-D2
Assay: as above
Outline: as §1

Binder | SPOT peptide array binding signal intensity
B1 | 7.63e-06

Target: SpCyk3
Assay: as above
Outline: as §1

Binder | SPOT peptide array binding signal intensity
B1 | 1.5

Target: SpHof1
Assay: as above
Outline: as §1

Binder | SPOT peptide array binding signal intensity
B1 | 74.8

Target: SpHof1-2
Assay: as above
Outline: as §1

Binder | SPOT peptide array binding signal intensity
B1 | 4

Target: SpHof1-3
Assay: as above
Outline: as §1

Binder | SPOT peptide array binding signal intensity
B1 | 1720

Target: SpHse1
Assay: as above
Outline: as §1

Binder | SPOT peptide array binding signal intensity
B1 | 2230

Target: SpLsb1
Assay: as above
Outline: as §1

Binder | SPOT peptide array binding signal intensity
B1 | ≤ 0

Target: SpLsb4
Assay: as above
Outline: as §1

Binder | SPOT peptide array binding signal intensity
B1 | ≤ 0

Target: SpMyo1
Assay: as above
Outline: as §1

Binder | SPOT peptide array binding signal intensity
B1 | 2.62

Target: SpNbp2
Assay: as above
Outline: as §1

Binder | SPOT peptide array binding signal intensity
B1 | 222

Target: SpPex13
Assay: as above
Outline: as §1

Binder | SPOT peptide array binding signal intensity
B1 | 13.5

Target: SpRvs167
Assay: as above
Outline: as §1

Binder | SPOT peptide array binding signal intensity
B1 | 0.333

Target: SpSla1-D1-D2
Assay: as above
Outline: as §1

Binder | SPOT peptide array binding signal intensity
B1 | ≤ 0

Target: SpSla1-D3
Assay: as above
Outline: as §1

Binder | SPOT peptide array binding signal intensity
B1 | 5.5
